D1 antag – Antagonist of Human D 1 Dopamine Receptor: qHTS; D(1A) dopamine receptor (Homo sapiens), P21728; HEK293 TREx D1 cells, calcium flux, dopamine EC80; stronger effect = lower value; activity change, negative = inhibition, % at 10 µM; 360,000 compounds, 3.2% hits; in the data active = activity change below about -30%; note: % is set by controls: 0 for no effect and ±100 for the full control effect
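Allosteric or orthosteric antagonism assessed as attenuation of the calcium response to EC80 dopamine, added 180 s after compound, in induced HEK293 Trex D1 cells loaded with no-wash calcium dye.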
D1 agonist – Allosteric Agonists of the Human D1 Dopamine Receptor: qHTS; AID 504660, 2011; activation, % at 2 µM; HEK293 T-REx D1 cells, calcium flux, agonist mode; 360,000 compounds, 1% hits; note: 0% is about no effect
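Tetracycline-induced HEK293 TREx D1 cells, force-coupled to calcium signalling, were dye-loaded with a no-wash calcium kit. Compound was pin-added after a 10 s baseline. Fluorescence was read kinetically at 1 cycle/s for 180 s, with calcium rises flagged as agonism.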
TRHR agonist – qHTS for Small Molecule Agonists and Allosteric Enhancers of Human TRH Receptor: Primary Screen for Agonists | Thyrotropin-releasing hormone receptor (Homo sapiens), P34981 | TRHR cells, calcium flux fluo-8, FDSS agonist mode | activation, % at 2 µM | 360,000 compounds, 0.18% hits; note: 0% is about no effect
Target sequence (P34981 whole entry, looked up): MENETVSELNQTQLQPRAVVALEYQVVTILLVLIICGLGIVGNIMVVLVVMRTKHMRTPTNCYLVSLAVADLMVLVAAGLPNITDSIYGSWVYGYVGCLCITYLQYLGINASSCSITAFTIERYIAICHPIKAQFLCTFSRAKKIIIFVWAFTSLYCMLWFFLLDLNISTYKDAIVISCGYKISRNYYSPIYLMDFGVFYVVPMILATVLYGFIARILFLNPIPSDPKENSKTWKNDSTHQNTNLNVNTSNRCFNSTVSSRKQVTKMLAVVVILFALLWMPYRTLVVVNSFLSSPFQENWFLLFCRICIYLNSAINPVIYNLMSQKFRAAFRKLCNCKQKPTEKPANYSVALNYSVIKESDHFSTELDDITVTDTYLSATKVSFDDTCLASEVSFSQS
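TRHR-expressing cells loaded with fluo-8 calcium dye; 23 nL library compound pin-transferred, kinetic FDSS fluorescence (Ex 480/Em 530) recorded about 180 s for agonist-induced calcium release, before a 10 nM TRH EC20 addition for potentiator mode.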
D1 potentiator – Potentiators of Human D1 Dopamine Receptor: qHTS. potentiation, % at 10 µM. D(1A) dopamine receptor (Homo sapiens), P21728. AID 504651, 2011. 360,000 compounds, 0.036% hits. HEK293 TREx D1 cells, calcium flux, dopamine EC20 potentiation; in the data active = potentiation above about 30%; note: 0% is about no effect
TRHR PAM – qHTS for Small Molecule Agonists and Allosteric Enhancers of Human TRH Receptor: Primary Screen for Enhancers; Thyrotropin-releasing hormone receptor (Homo sapiens), P34981; TRHR cells, fluo-8 calcium fluorescence, EC20 TRH enhancement; enhancement, % at 2 µM; 360,000 compounds, 0.66% hits; AID 493056, 2011; in the data active = enhancement above about 30%; note: 0% is about no effect
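Enhancer read-out: after compound pinning and an initial kinetic agonist-mode read, an EC20 of TRH (10 nM final) was injected and fluo-8 calcium signal (Ex 480/Em 530) followed at 1 s/cycle for 100 cycles in TRHR-expressing cells.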
Numbers without * were called inactive; x = not tested or not shown. Sampled rows, rich in hits. Any-hit rate of the full collection: about 4.6%. Cut-off read from the data, not from the text of the source, unless noted: active = activation above about 30%; inactive = the rest.

SMILES | D1 antag | D1 agonist | TRHR agonist | D1 potentiator | TRHR PAM
COCCNC(=O)CSc1nnc(-c2ccc(OC)c(OC)c2)c(-c2ccc(OC)c(OC)c2)n1 | -17 | -1 | 0 | -3 | 0
COc1cccc(N2CC(NC(=O)/C=C\c3ccc4c(c3)OCO4)CC2=O)c1 (configuration not stated) | x | -4 | 0 | 2 | 12
O=C(COc1cccc(Cl)c1)Nc1ccc(N2CCOCC2)cc1 | -37* | 1 | 0 | -10 | 7
Cc1ccc(NC(=O)COc2ccccc2C#N)cc1S(=O)(=O)N1CCCCCC1 | 9 | 2 | 1 | -5 | -12
Cc1ccc(-n2ncc3c(NCC(C)C)ncnc32)c(C)c1 | -32* | -1 | 1 | -1 | -1
O=C(Nc1ccc2c(c1)OCO2)C1CCCCC1 | 3 | 5 | 0 | 0 | 0
COc1cccc(CN(C(=O)c2cccc(C)c2)C2CCS(=O)(=O)C2)c1 (configuration not stated) | -3 | -1 | -1 | 0 | 0
CCc1nnc(SCc2cc(C)ccc2C)c2cc3sc(C)cc3n12 | -8 | 1 | 0 | 3 | -1
Cc1ccc(CNc2ccc(S(=O)(=O)N3CCOCC3)cc2[N+](=O)[O-])cc1 | -57* | 6 | 0 | 2 | -3
O=C(CNC(=O)c1ccccc1)N/N=C/c1ccccc1Cl | -3 | 0 | 0 | 32* | -6
COc1ccccc1N1CCN(/N=C/c2ccccc2C(=O)O)CC1 | -50* | 0 | 0 | -5 | 0
COc1cc(OC)cc(C(=O)Nc2ccc3nc(N4CCCCC4)cc(C)c3c2)c1 | -46* | -1 | 0 | 5 | 5
Brc1ccc2[nH]ncc2c1 | -32* | 2 | 0 | -6 | 6
COc1cc(OC)c(OC)cc1CN1CCc2nc(Nc3ccc4c(c3)OCCO4)ncc2C1 | 1 | -2 | 0 | 0 | 8
Cc1cc(Nc2cccc(F)c2)nc(-c2ccccc2O)n1 | -19 | 2 | 0 | -9 | 1
O=C(NCCc1ccccc1)c1ccc2c(c1)N(Cc1ccccc1)C(=O)c1ccccc1S2=O (configuration not stated) | -1 | 8 | 1 | 2 | 1
COC(=O)c1ccccc1NC(=O)CSc1ncccn1 | 5 | 4 | -1 | -7 | 0
Cc1ccc(N2CC(C(=O)Nc3ccc(Br)cc3)CC2=O)cc1 (configuration not stated) | -14 | 2 | 1 | -1 | -6
CC(C)(C)C(=O)NC(n1cnc2c(N3CCOCC3)ncnc21)C(Cl)(Cl)Cl (configuration not stated) | -34* | 0 | 1 | -5 | -4
COc1c(Cl)cc(C(=O)Nc2ccccc2C(=O)O)cc1Cl | -37* | 3 | 0 | 6 | 2
CN1/C(=C\C=C(/C#N)C(=O)Nc2ccc(Cl)cc2)C(C)(C)c2ccccc21 | 3 | 81* | 46* | -5 | 8
Cc1ccccc1NC(=O)c1c(NC(=O)C(F)(F)F)sc2c1CCCCC2 | -21 | 35* | 3 | -1 | 12
O=C(CSc1n[nH]c(=O)n1C1CC1)c1ccc2c(c1)OCCO2 | -1 | 13 | -1 | -2 | -1
COCCCNCCOc1ccc(C(C)(C)c2ccccc2)cc1 | 8 | 29 | 1 | -2 | -8
c1ccc(-c2cn(-c3ccccc3)c3[n+]2CCS3)cc1 | 23 | 6 | 0 | -2 | 4
SMILES | D1 antag | D1 agonist | TRHR agonist | D1 potentiator | TRHR PAM
COCC(C)NC(=O)CSc1nc2cc(S(=O)(=O)N3CCCCC3)ccc2o1 (configuration not stated) | -47* | 4 | 1 | -9 | -3
CCOc1ccc(NC(=O)C(C)Sc2nnnn2C)cc1 (configuration not stated) | -32* | 0 | 0 | -8 | 0
COc1ccccc1N1CCN(S(=O)(=O)c2ccc(-c3ccno3)cc2OC)CC1 | -7 | -1 | -1 | -1 | 6
Cc1ccc(C(NC(=O)c2cccc(S(=O)(=O)N3CCN(C)CC3)c2)c2ccccc2)cc1 (configuration not stated) | -66* | 5 | 1 | -1 | 2
CSc1ccc(CCNC(=O)CN2C(=O)COc3ccc(S(=O)(=O)N4CCCCCC4)cc32)cc1 | -6 | 8 | -2 | 2 | 8
COc1ccc(S(=O)(=O)Nc2cccc(-c3ccc(N4CCOCC4)nn3)c2)cc1F | -37* | -1 | 0 | 2 | 1
Cn1c(=O)c2c(nc(NCc3cccnc3)n2Cc2ccccc2Cl)n(C)c1=O | -3 | 1 | 0 | 17 | 3
COc1ccccc1NC(=O)C1(C)Cc2ccccc2C(=O)O1 (configuration not stated) | -2 | 2 | 0 | -8 | 7
COc1cccc(CNCc2ccc(OC)c3ccccc23)c1OC | -41* | 50* | -1 | -9 | 2
Cc1ccc(C(C)C)c(OCC(=O)OCc2c(C)noc2C)c1 | -3 | 2 | 0 | -5 | -21
O=C(/C=C/c1ccc2c(c1)OCO2)N1CCCCC1 | -30* | 2 | 0 | -2 | -7
O=C(Cn1c(=O)n(-c2ccccc2)c(=O)c2ccc(C(=O)NCc3ccc4c(c3)OCO4)cc21)Nc1ccc(Br)cc1F | 6 | 2 | 2 | -3 | 0
O=C(NCC1CCN(S(=O)(=O)c2ccccc2)CC1)Nc1ccc(F)cc1F | -58* | 5 | -1 | -3 | -8
CCOCCCNC(=S)N1CCCN(c2nc3cc(C)c(C)cc3cc2C#N)CC1 | -33* | 0 | -1 | -3 | 4
COc1ccc(CC(=O)N/N=C(\C)c2cccnc2)cc1 | 5 | 2 | 0 | -2 | 0
COc1ccc(COC(=O)C2CCN(S(=O)(=O)c3ccc(F)cc3)CC2)cc1 | -35* | 37* | 2 | -2 | -5
CNCc1c(OCc2ccccc2)ccc2ccccc12 | -45* | 25 | 1 | -20 | 3
CCC(=O)N1CCN(c2ccc(NC(=O)COc3ccccc3Cl)cc2)CC1 | -4 | 9 | 1 | -3 | 0
Cc1ccc(NC(=O)c2c(C)oc3ccc(O)c(CN4CCN(Cc5ccccc5)CC4)c23)cc1 | 7 | 1 | 0 | 2 | -1
O=C(CNC(=O)C1CCCC1)OC(C(=O)Nc1cc(C(F)(F)F)ccc1Cl)c1ccccc1 (configuration not stated) | 7 | 10 | -1 | 2 | 0

Screening data deposited in PubChem by National Center for Advancing Translational Sciences (NCATS).
